Compound in the experiment: Cc1ccc(-c2ccc3c(ccc4sc5c(c43)NC[C@@H](C)NC5=O)n2)cn1
In words: kinase activity remaining relative to vehicle control; higher = less inhibition. The protocol: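 In vitro radiometric kinase profiling of the MK2 inhibitor PF-3644022 at 0.1, 1 and 10 µM against a panel of kinases (MRC International Centre for Kinase Profiling, Dundee). Read-out is % kinase activity remaining relative to the vehicle control, mean of n=2.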

UniProt O75582, sequence (O75582 whole entry, looked up): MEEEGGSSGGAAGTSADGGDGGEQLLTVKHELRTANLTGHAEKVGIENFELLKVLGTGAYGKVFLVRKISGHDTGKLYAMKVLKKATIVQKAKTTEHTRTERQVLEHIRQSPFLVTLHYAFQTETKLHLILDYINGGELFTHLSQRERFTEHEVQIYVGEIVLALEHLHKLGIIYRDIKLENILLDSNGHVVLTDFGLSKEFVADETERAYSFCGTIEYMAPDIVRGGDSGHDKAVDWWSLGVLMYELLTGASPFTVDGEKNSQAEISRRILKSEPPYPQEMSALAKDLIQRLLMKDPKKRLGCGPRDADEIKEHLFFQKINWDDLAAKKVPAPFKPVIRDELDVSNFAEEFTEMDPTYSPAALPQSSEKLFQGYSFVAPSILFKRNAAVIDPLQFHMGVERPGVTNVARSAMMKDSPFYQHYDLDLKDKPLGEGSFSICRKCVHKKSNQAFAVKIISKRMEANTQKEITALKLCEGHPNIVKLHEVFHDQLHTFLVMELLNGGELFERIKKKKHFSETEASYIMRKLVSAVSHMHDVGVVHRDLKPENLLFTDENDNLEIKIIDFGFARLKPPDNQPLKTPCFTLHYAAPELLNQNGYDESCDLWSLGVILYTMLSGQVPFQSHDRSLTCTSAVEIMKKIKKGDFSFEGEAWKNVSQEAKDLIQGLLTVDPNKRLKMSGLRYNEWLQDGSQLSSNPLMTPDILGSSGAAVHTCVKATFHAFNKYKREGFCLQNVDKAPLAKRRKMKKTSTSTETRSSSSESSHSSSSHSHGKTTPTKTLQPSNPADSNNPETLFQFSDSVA
UniProt O00141, sequence (O00141 whole entry, looked up): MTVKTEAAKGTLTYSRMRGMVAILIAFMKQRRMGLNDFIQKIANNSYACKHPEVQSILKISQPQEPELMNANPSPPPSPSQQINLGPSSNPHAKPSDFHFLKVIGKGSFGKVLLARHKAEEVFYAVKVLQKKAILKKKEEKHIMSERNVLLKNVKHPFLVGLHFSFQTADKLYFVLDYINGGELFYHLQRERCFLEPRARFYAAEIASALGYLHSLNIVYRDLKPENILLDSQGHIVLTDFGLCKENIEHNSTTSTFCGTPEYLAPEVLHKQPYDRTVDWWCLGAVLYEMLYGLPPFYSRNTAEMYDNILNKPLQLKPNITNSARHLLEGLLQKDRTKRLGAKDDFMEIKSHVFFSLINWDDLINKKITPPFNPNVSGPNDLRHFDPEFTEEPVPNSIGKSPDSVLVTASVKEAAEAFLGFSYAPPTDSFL
UniProt Q13188, sequence (Q13188 whole entry, looked up): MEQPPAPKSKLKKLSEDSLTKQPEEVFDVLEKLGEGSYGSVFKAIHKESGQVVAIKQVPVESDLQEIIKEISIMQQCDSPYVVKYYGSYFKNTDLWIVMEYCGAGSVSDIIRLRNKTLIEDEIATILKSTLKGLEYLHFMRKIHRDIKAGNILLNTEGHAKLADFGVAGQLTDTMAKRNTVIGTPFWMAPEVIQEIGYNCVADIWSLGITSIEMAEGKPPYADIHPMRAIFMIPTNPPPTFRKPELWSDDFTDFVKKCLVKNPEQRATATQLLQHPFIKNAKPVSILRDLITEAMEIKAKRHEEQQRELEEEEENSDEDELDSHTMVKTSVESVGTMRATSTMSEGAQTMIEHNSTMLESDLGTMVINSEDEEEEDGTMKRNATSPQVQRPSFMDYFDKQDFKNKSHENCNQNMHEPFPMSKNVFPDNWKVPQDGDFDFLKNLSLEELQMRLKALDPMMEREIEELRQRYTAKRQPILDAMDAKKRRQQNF
UniProt Q9BYT3, sequence (Q9BYT3 whole entry, looked up): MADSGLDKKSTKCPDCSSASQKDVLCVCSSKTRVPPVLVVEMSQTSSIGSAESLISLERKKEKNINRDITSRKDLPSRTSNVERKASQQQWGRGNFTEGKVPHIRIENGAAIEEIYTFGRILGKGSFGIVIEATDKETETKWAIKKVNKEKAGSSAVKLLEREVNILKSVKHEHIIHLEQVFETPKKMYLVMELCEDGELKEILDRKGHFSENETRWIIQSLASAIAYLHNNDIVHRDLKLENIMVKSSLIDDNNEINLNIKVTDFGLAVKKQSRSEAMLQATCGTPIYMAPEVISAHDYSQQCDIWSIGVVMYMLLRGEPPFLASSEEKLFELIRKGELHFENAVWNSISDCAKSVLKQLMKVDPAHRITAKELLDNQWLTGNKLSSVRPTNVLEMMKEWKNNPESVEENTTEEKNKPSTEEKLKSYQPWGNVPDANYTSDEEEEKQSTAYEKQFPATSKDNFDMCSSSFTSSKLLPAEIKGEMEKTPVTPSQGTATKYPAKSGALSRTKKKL
UniProt O43353, sequence (O43353 whole entry, looked up): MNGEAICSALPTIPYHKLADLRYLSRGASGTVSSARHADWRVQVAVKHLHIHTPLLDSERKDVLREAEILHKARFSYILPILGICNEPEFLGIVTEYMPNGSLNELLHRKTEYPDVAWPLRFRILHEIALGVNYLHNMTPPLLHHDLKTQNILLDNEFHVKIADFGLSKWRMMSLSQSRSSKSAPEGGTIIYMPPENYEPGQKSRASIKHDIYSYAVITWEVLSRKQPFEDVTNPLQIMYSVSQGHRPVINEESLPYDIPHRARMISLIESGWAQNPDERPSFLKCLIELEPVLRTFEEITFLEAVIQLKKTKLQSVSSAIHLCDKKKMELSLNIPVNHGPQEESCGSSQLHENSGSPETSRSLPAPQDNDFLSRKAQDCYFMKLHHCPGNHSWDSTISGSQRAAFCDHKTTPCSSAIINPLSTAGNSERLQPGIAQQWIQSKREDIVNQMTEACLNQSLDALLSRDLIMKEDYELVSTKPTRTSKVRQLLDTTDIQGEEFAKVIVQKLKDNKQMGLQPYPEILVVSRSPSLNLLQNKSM
UniProt Q9Y2K2, sequence (Q9Y2K2 whole entry, looked up): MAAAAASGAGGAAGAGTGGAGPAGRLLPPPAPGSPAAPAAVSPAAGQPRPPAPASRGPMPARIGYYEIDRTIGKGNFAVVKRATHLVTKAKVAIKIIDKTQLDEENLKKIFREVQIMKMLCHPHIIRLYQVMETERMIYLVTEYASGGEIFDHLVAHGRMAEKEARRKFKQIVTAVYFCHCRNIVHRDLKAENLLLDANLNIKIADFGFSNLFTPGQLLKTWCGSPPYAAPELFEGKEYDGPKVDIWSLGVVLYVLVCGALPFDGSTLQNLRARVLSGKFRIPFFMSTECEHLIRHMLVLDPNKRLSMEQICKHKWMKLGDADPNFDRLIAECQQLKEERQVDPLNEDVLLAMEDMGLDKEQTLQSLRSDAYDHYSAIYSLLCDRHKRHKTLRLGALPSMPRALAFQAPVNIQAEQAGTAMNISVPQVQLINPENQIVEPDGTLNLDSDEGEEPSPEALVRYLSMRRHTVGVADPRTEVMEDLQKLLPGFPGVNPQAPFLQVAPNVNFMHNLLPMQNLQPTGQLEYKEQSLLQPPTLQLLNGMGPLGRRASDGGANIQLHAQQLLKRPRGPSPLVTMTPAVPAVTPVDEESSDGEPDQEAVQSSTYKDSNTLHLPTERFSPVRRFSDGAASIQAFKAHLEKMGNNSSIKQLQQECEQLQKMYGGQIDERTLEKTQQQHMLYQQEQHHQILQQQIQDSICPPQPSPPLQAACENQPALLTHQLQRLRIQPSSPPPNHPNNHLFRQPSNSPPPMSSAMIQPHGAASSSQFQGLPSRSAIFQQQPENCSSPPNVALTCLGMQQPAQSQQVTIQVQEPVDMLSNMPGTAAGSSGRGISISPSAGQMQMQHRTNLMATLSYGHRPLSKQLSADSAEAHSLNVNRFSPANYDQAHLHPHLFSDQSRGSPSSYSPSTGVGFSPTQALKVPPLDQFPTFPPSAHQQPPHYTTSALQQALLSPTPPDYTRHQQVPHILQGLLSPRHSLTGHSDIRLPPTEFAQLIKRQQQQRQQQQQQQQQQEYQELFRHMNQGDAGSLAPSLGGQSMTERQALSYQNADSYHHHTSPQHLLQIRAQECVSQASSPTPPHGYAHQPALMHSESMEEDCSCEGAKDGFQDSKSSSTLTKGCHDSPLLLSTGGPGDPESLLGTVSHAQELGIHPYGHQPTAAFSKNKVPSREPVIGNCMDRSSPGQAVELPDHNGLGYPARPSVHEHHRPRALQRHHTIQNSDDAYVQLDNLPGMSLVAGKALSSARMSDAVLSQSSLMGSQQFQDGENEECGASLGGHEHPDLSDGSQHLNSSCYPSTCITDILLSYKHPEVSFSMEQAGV
UniProt Q8IW41, sequence (Q8IW41 whole entry, looked up): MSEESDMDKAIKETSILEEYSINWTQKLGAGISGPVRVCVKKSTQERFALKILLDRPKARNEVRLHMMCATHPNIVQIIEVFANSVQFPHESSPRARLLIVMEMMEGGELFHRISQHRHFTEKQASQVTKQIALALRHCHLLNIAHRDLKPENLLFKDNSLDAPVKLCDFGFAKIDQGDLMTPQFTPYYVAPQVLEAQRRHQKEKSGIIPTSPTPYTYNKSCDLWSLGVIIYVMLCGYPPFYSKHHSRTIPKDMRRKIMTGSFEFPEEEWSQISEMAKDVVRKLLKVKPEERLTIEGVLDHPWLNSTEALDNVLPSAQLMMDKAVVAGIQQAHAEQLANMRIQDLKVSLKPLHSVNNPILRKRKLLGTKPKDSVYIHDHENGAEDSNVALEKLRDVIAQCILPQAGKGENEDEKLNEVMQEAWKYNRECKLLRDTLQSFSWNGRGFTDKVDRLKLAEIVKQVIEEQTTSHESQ

In the case of RSK2 (UniProt P51812), the kinase activity remaining (inhibitor concentration 0.1 µM) is 104%, the kinase activity remaining (inhibitor concentration 1 µM) is 79% and the kinase activity remaining (inhibitor concentration 10 µM) amounted to 50%.
Regarding BTK (UniProt Q06187), the kinase activity remaining (inhibitor concentration 0.1 µM) stood at 120%, the kinase activity remaining (inhibitor concentration 1 µM) was found to be 118% and the kinase activity remaining (inhibitor concentration 10 µM) was 107%.
For MSK1 (UniProt O75582) the same measures were 120%, 105% and 99%.
The like results for STK33 (UniProt Q9BYT3) were, in that order, 105%, 83% and 38%.
The like results for DYRK1A (UniProt Q13627) were, in that order, 80%, 31% and 8%.
On to PRAK (UniProt Q8IW41), for which the kinase activity remaining is, setting by setting: (inhibitor concentration 0.1 µM) 126%; (inhibitor concentration 1 µM) 67%; (inhibitor concentration 10 µM) 24%.
The like results for MST2 (UniProt Q13188) were, in that order, 131%, 135% and 100%.
The like results for AMPK were, in that order, 93%, 38% and 9%.
For TTBK2 (UniProt Q6IQ55) the same measures were 122%, 122% and 103%.
Take RIPK2 (UniProt O43353): the kinase activity remaining runs as follows: (inhibitor concentration 0.1 µM) 93%; (inhibitor concentration 1 µM) 94%; (inhibitor concentration 10 µM) 39%.
For SGK1 (UniProt O00141) the same measures were 116%, 112% and 112%.
The like results for HIPK2 (UniProt Q9H2X6) were, in that order, 123%, 113% and 78%.
For SIK3 (UniProt Q9Y2K2) the same measures were 98%, 99% and 73%.

The values above are taken from the supplement of paper PMC6378613.
